In PubChem BioAssay AID1159580 (chemical genetic matrix, 2015):
About 2,000 (36%) of roughly 5,500 compounds were called active. Roughly 18% stayed inconclusive and do not appear here. Rule as the data show it: active = normalized growth mostly below about 0.91 (no sharp cut-off); inconclusive = no clear call, values can overlap the other calls; inactive = mostly above about 0.92. The list shows a part of the results.

Experiment: chemical genetic growth profiling, strain panel (AID 1159580);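 also: tested at 20 µM; growth read once vehicle control cultures reached saturation at 30 °C; 1 = growth at the plate median or of vehicle wells; lower values mean less growth of the strain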
Conditions: growth OD
[1] = S. cerevisiae deletion strains, locus YAL013W, strain DEP1, stronger effect = lower value
[2] = S. cerevisiae deletion strains, locus YBR229C, strain ROT2, stronger effect = lower value
[3] = S. cerevisiae deletion strains, locus YDL101C, strain DUN1, stronger effect = lower value
[4] = S. cerevisiae deletion strains, locus YDL134C, strain PPH21, stronger effect = lower value
[5] = S. cerevisiae deletion strains, locus YDR150W, strain NUM1, stronger effect = lower value
[6] = S. cerevisiae deletion strains, locus YEL061C, strain CIN8, stronger effect = lower value
[7] = S. cerevisiae deletion strains, locus YGR078C, strain PAC10, stronger effect = lower value
[8] = S. cerevisiae deletion strains, locus YHR030C, strain SLT2, stronger effect = lower value
[9] = S. cerevisiae deletion strains, locus YHR087W, strain rtc3, stronger effect = lower value
[10] = S. cerevisiae deletion strains, locus YJR043C, strain POL32, stronger effect = lower value
[11] = S. cerevisiae deletion strains, locus YJR075W, strain HOC1, stronger effect = lower value
[12] = S. cerevisiae deletion strains, locus YKL190W, strain CNB1, stronger effect = lower value
[13] = S. cerevisiae deletion strains, locus YLR039C, strain RIC1, stronger effect = lower value
[14] = S. cerevisiae deletion strains, locus YLR058C, strain SHM2 (second series), stronger effect = lower value
[15] = S. cerevisiae deletion strains, locus YLR085C, strain ARP6, stronger effect = lower value
[16] = S. cerevisiae deletion strains, locus YLR262C, strain YPT6, stronger effect = lower value
[17] = S. cerevisiae deletion strains, locus YML094W, strain GIM5, stronger effect = lower value
[18] = S. cerevisiae deletion strains, locus YMR219W, strain ESC1, stronger effect = lower value
[19] = S. cerevisiae deletion strains, locus YMR263W, strain SAP30, stronger effect = lower value
[20] = S. cerevisiae deletion strains, locus YMR307W, strain GAS1, stronger effect = lower value
[21] = S. cerevisiae deletion strains, locus YNL153C, strain GIM3, stronger effect = lower value
[22] = S. cerevisiae deletion strains, locus YNL298W, strain CLA4 (second series), stronger effect = lower value
[23] = S. cerevisiae deletion strains, locus YNL322C, strain KRE1, stronger effect = lower value
[24] = S. cerevisiae deletion strains, locus YNR030W, strain Alg12, stronger effect = lower value
[25] = S. cerevisiae deletion strains, locus YPL055C, strain LGE1, stronger effect = lower value
[26] = S. cerevisiae deletion strains, locus YPL241C, strain CIN2, stronger effect = lower value
[27] = S. cerevisiae deletion strains, locus YPR135W, strain CTF4, stronger effect = lower value

Measured: normalized growth

N/C(=N/O)c1csc(-c2ccc(F)cc2F)n1
inactive: [1] 0.96 | [2] 0.978 | [3] 1.02 | [4] 0.995 | [5] 0.968 | [6] 1.01 | [7] 0.989 | S. cerevisiae deletion strains, locus YGR229C, strain SMI1, stronger effect = lower value 0.995 | [8] 0.921 | [9] 0.98 | [10] 1 | [11] 1.02 | [12] 0.996 | [13] 0.933 | [14] 1.01 | [15] 1.14 | [16] 0.969 | [17] 0.933 | [18] 0.995 | [19] 0.997 | [20] 1.25 | [21] 0.986 | [22] 1.01 | [23] 1 | [24] 0.983 | [25] 0.943 | [26] 1 | [27] 0.844 | S. cerevisiae strains, strain wild type, stronger effect = lower value 0.991

Cc1ccc(/C(N)=N\O)cc1F
inactive: [1] 0.998 | [2] 1 | [3] 1.01 | [4] 0.988 | [5] 0.995 | [6] 1.01 | [7] 1.01 | [8] 1.03 | [9] 1 | S. cerevisiae deletion strains, locus YJL187C, strain SWE1, stronger effect = lower value 1.02 | [10] 1.01 | [11] 1.03 | [12] 0.988 | [13] 1.04 | [14] 1.02 | [16] 0.997 | [17] 1 | [18] 1 | [19] 1 | [20] 1.24 | S. cerevisiae deletion strains, locus YNL128W, strain TEP1, stronger effect = lower value 0.975 | [21] 1.02 | [22] 1.02 | [23] 1 | [24] 0.989 | S. cerevisiae deletion strains, locus YOL006C, strain TOP1, stronger effect = lower value 1.03 | [25] 1.03 | [26] 1.1 | [27] 1.07
active: [15] 1.32 [resistant]
